Consider four molecules from PubChem BioAssay AID449750 (Broad Institute, 2010).

Hit rate of the full screen: of about 2,100 compounds, about 1,400 (67%) were called active. No rule for the calls is given here. So high a share suggests a set chosen from earlier hits. The list shows a part of the results. Measured potencies and affinities stand elsewhere.

The nature of the experiment: non-covalent RecA intein splicing inhibitors, dose response, biochemical, cell-free, fluorescence, secondary screen (AID 449750). Particulars: series mostly up to 38 µM.
Consider `COCCn1c(N)c(C(=O)NCc2cccs2)c2nc3ccccc3nc21`, for which the molecule was classed as inactive. To `CC1=NN(Cc2ccccc2)C(=O)/C1=C\c1ccc(N(C)C)cc1` belongs “inactive”; to `Cc1ccccc1NC1=C/C(=N\S(=O)(=O)c2cccs2)c2ccccc2C1=O`, “inactive”.

`Oc1ccc(N=Cc2ccc(-c3cccs3)s2)cc1`: the outcome was inactive.
